In all, about 340,000 compounds went through this assay and about 210 (0.062%) were called active. The entries come from a sample that favours actives as a whole. Unmarked numbers belong to inactive results. Rule as the data show it: active = inhibition above about 30% (passing the limit was not always enough); inconclusive = no clear call, values can overlap the other calls.

In the test the test system is PvdQ acylase [Pseudomonas aeruginosa LESB58]. As to the kind of experiment: P. aeruginosa PvdQ acylase inhibitors, primary screen, biochemical, fluorescence, plate reader and imaging, single point (AID 488965).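 Also: 0% = vehicle neutral wells and 100% = reference inhibitor wells.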 The following applies: purified PvdQ acylase, at 10 µM, active compounds read high.
As usually defined, the inhibition is the drop in the measured response relative to a control, in per cent. Turning to `CCOc1cc(/C=C2\SC(N3CCCC(C)C3)=NC2=O)ccc1O` (configuration not stated), the inhibition is -6.66%.

Regarding `O=S(=O)(O)c1cc2onnc2c2ccccc12`, the inhibition was -19.4%.

With `O=C(c1ccccc1)c1ccc2nc(N3CCCCC3)c3nncn3c2c1`, the inhibition was -14.2%.

`O=C(/C=C/c1ccc(Cl)c([N+](=O)[O-])c1)c1ccc(O)cc1`: the inhibition is 42% (active).

For the compound `COc1ccc(-c2[nH]ncc2CN(C)Cc2cccnc2)c(F)c1`, the inhibition was -16.1%.

For `COc1cccc(C2=CC(=O)C[C@H](c3ccc(F)cc3)C2)c1OC`, the inhibition was -13.7%.

For the compound `COc1ccc(NS(=O)(=O)c2cc(NC(=O)CC(=O)c3ccc([N+](=O)[O-])cc3)ccc2C)cc1`, the inhibition was -17.8%.

Turning to `O=C(O)CCC(=O)Nc1ccc(OCC2CCCO2)cc1` (configuration not stated), the inhibition is -5.22%.

As for `COc1cc(CNC2CCCCC2)c(Br)cc1OC1CCCC1`, the inhibition is -10.3%.

Turning to `Cc1cccc(N2CCN(C(=O)c3cccc(N4C(=O)C5C6C=CC(C6)C5C4=O)c3)CC2)c1C` (configuration not stated), the inhibition is -11.5%.

On to `CC1Cc2ccccc2N1S(=O)(=O)c1ccc(Cl)nc1` (configuration not stated), for which the inhibition was 24.3%.

Take `CC(C)(CSc1nncn1/N=C/c1ccco1)NS(=O)(=O)c1ccc(Cl)cc1`: the inhibition is -10%.

On to `CCC1([N+](=O)[O-])COC(c2ccc(C)cc2)OC1` (configuration not stated), for which the inhibition is -3.75%.

As to `O=C(NCc1cccc(CNC(=O)Nc2cccc(O)c2)c1)Nc1cccc(O)c1`, the inhibition was 8.11%.

Consider `C=CCc1cccc2cc(C(=O)OCC)c(=O)oc12`, for which the inhibition was 13.8%.

For the compound `CCCCCN(C(=O)NC(=O)Nc1ccccc1OC)S(C)(=O)=O`, the inhibition is -5.97%.

Turning to `Cc1ccc(NC(=O)c2nc[nH]c2C(=O)N2CCCCC2)c(C(=O)c2ccccc2)c1`, the inhibition is 6.08%.

Take `CO/N=C/c1cn(-c2ccc(Cl)cc2)nn1`: the inhibition is 49% (active).

Take `CC(NC(=S)NNS(=O)(=O)c1ccc(C(C)(C)C)cc1)c1ccccc1` (configuration not stated): the inhibition was -8.37%.

As for `CN(C)c1ccc(/C=C/C(=O)c2ccc(C(C)(C)C)cc2)cc1[N+](=O)[O-]`, the inhibition is 7.14%.

Regarding `O=C1C=CC(=O)N1c1ccc(N2CCCCC2)cc1`, the inhibition is -13.5%.

Consider `C/C(Cc1ccccc1)=N\NC(=O)CNC(=O)c1cccc(Br)c1`, for which the inhibition was 2.03%.

For `COc1ccc(S(=O)(=O)N2C[C@H]3CON(C)[C@H]3C[C@H]2c2cccc(Br)c2)cc1`, the inhibition was 4.46%.

For `CCOC(=O)C1CCN(C(=O)COc2cccc3ccccc23)CC1`, the inhibition is -22%.

Take `CCCCNC(=O)N1CCN(S(C)(=O)=O)CC1`: the inhibition was -13.6%.

Consider `OC(CNCC1CCCO1)Cn1c2ccc(Br)cc2c2cc(Br)ccc21` (configuration not stated), for which the inhibition was -10.5%.

Regarding `CCCC(=O)N1CCN(c2nnc(-c3ccc(C)cc3)c3ccccc23)CC1`, the inhibition is -23.6%.

With `C[C@@]12C(=O)N(c3cccc(Br)c3)C(=O)N1[C@H](c1ccc(Cl)cc1)[C@@H]1C(=O)N(C3CCCCC3)C(=O)[C@@H]12`, the inhibition is -10.3%.

Take `CN(C)c1ccc(/C=C/C(=O)c2ccc(O)cc2)cc1[N+](=O)[O-]`: the inhibition is -3.3%.

In the case of `CN1CCN(CC(O)COCc2ccc3c(c2)OCO3)CC1` (configuration not stated), the inhibition is 13.9%.

`O=C(CN(c1ccccc1)S(=O)(=O)c1ccc(Cl)cc1)Nc1ccccc1C(=O)N1CCCC1`: the inhibition is -7.63%.

Turning to `O=C1C=C(c2cccc(Cl)c2O)C[C@@H](c2ccc(F)cc2)C1`, the inhibition is -5.55%.

For `CCCCCC1CC(COc2ccccc2)OC1=O` (configuration not stated), the inhibition was 44.8% (active).

As to `Cc1c(NC(=S)NC(=O)CCc2ccccc2)c(=O)n(-c2ccccc2)n1C`, the inhibition was -12.9%.

Consider `COc1cc([C@H](Cc2ccccc2)NC(C)=O)oc(=O)c1`, for which the inhibition is -11.2%.

For `CC(=O)c1ccccc1NC(=O)C1CC(=O)N(c2ccc3c(c2)OCCO3)C1` (configuration not stated), the inhibition was 3.1%.

Turning to `CC(OC(=O)CCc1nc(=O)c2ccccc2n1C)C(=O)NCc1ccc2c(c1)OCO2` (configuration not stated), the inhibition was 11.9%.

In the case of `O=C(N/N=C/c1cccc(OC(=O)c2ccc([N+](=O)[O-])cc2)c1)c1cccnc1`, the inhibition is -8.47%.

`Cc1nn(CCOc2ccc(Br)cc2)c(C)c1[N+](=O)[O-]`: the inhibition is -14%.

As for `O=C(/C=C/c1ccccc1Cl)Nc1ccc(S(=O)(=O)Nc2ncccn2)cc1`, the inhibition is -4.75%.

In the case of `CCOc1ccc(/C=C(/NC(=O)c2ccccc2)C(=O)NCCC(=O)O)cc1`, the inhibition was 3.82%.

As for `Cc1ccc(CN2CC(C(=O)N3CCN(S(=O)(=O)c4ccccc4)CC3)CC2=O)cc1` (configuration not stated), the inhibition was -11.4%.

As for `COc1ccccc1C1=CC(=O)C[C@H](c2ccc(F)cc2)C1`, the inhibition was 2.08%.

For the compound `COc1ccc(OCC(=O)NN2Cc3ccccc3C2=N)cc1`, the inhibition was 7.9%.

As to `COc1ccc(-c2cc3ncccc3cn2)cc1`, the inhibition is 48.1% (active).

In the case of `CCOC(=O)C(NC(=O)CC(C)C)(Nc1sc2c(c1C(N)=O)CCCC2)C(F)(F)F` (configuration not stated), the inhibition was -4.91%.

Take `Cn1cccc1C(C#N)c1ccccc1C#N` (configuration not stated): the inhibition is 56.5% (active).

As to `CCOc1ccc(OCC)c(NC(=O)CCS(=O)(=O)c2ccc(C)cc2)c1`, the inhibition is -14.3%.

In the case of `Cc1ccc(NC(=O)CCOc2ccccc2)cc1S(=O)(=O)Nc1ccccc1Cl`, the inhibition was -5.34%.

As for `Cc1ccc(-c2csc(N3CCN(c4cc5c(cc4Cl)nc(-c4ccncc4)n5CCOCCO)CC3)n2)cc1`, the inhibition is 2.95%.

For `c1cc(-n2cnnn2)ccc1NC1=NCCC1`, the inhibition was -15.4%.

Consider `CC1CCCCC1NCC(=O)Nc1ccccc1C(=O)Nc1ccccc1` (configuration not stated), for which the inhibition was -4.86%.

As for `CCOC(=O)N1CCN(Cc2nc3ccc([N+](=O)[O-])cc3c(=O)n2-c2cccc(OC)c2)CC1`, the inhibition is -6.54%.

Turning to `O=C(CNC(=O)OCc1ccccc1)NC1CCCCNC1=O` (configuration not stated), the inhibition was -2.51%.

Regarding `COc1ccc(Cl)cc1C(=O)OCC(=O)NCc1cccs1`, the inhibition was -17.2%.

With `CCc1ccc(NC(=O)N2CCc3ccccc3C2)cc1`, the inhibition was -0.823%.

On to `NC(=O)c1ncc(C(F)(F)F)cc1Oc1ccc(F)cc1`, for which the inhibition was -11.7%.

On to `CN1C(C(=O)NCc2ccco2)CC2Cn3c(nc4ccccc43)C21` (configuration not stated), for which the inhibition is -1.69%.

On to `COc1ccc(S(=O)(=O)NCC2CCCN(C(=O)c3occc3C)C2)cc1` (configuration not stated), for which the inhibition was -11.7%.

In the case of `O=C(NCc1cccnc1)c1cnc2ccccc2n1`, the inhibition was -7.28%.

Take `CN1CCN(Cc2c(C(=O)N3CCc4ccccc4C3)nc3ccc(Cl)cn23)CC1`: the inhibition is 9.88%.

Turning to `Cc1ccc(N(CCC(=O)O)S(=O)(=O)c2cccc(C(F)(F)F)c2)cc1`, the inhibition was -8.9%.

Turning to `CCOc1ccc(-c2noc(CCC(=O)NC3CCCC3)n2)cc1OC`, the inhibition is 3.89%.

As to `CCc1ccccc1S(=O)(=O)Cc1ccc(C(=O)NCCc2ccccc2)o1`, the inhibition is -14.5%.

In the case of `CCOC(=O)c1cc2cc3ccccc3cc2oc1=O`, the inhibition is 65.9% (active).

In the case of `COc1ccc(N(CC(=O)NCC2CCCO2)C(=O)CCC(=O)Nc2nccs2)c(OC)c1` (configuration not stated), the inhibition is 0.881%.

As for `COc1ccc(N(CC(=O)NC2CCCCCCC2)S(=O)(=O)c2c(C)nn(C)c2C)cc1`, the inhibition is -11.2%.

For the compound `CSC1=N/C(=C\C=C\c2cccs2)C(=O)S1`, the inhibition was 93.4% (active).

`O=C(CCCOc1ccccc1)NCc1ccco1`: the inhibition is -2.34%.

With `Cc1ccc(C(=O)Nc2nnc(C3=COCCO3)o2)cc1C`, the inhibition is -6.48%.

For `CCNC(=O)N1CCCC(C(=O)c2ccc(-c3ccccc3)cc2)C1` (configuration not stated), the inhibition is -11%.

On to `CCCC1CC(C)(C(=O)Cn2[nH]c(=O)ccc2=O)OC1=O` (configuration not stated), for which the inhibition is -24.8%.

As for `N#Cc1cc([N+](=O)[O-])ccc1Oc1cccc(/C=N/NC(=O)c2ccc(Cl)cc2)c1`, the inhibition was 65.3% (active).

For the compound `CO[C@@H]1[C@@H](OC(N)=O)[C@@H](O)C(Oc2ccc3c(O)c(NC(=O)c4ccc(O)c(CC=C(C)C)c4)c(=O)oc3c2C)OC1(C)C` (some centres not stated), the inhibition was 3.42%.

With `O=C(NCCOc1ccccc1F)Nc1ccc(Br)cc1`, the inhibition is -15.7%.

Regarding `Cc1cc(NC(=O)c2ccccc2C)no1`, the inhibition is 11.3%.

In the case of `COc1ccc(N2CCN(C(=O)CN3C(=O)COc4ccccc43)CC2)cc1`, the inhibition is -3.63%.

With `O=C(NCc1ccco1)/C(=C/c1cccc([N+](=O)[O-])c1)NC(=O)c1ccco1`, the inhibition is 5.34%.

For `Cc1cc(C)cc(OCC(=O)NNC(=O)c2cc3ccccc3oc2=O)c1`, the inhibition is -2.78%.

Turning to `O=C(CN1CCSCC1)N/N=C/c1ccc(F)cc1F`, the inhibition was -7.29%.

Consider `O=C(N/N=C/c1ccc(Cl)cc1)c1nc2ccc([N+](=O)[O-])cc2c(=O)[nH]1`, for which the inhibition was -8.55%.

For the compound `O=C(N/C(=C/c1ccc(Cl)cc1)C(=O)N1CCCCC1)c1ccco1`, the inhibition was -10.7%.

With `CN(Cc1ccccc1F)C(=O)C(Cc1ccccc1)NC(=O)c1ccccc1` (configuration not stated), the inhibition is -5.25%.

With `O=C(NCCc1ccccc1)C1CCC(Cn2c(=O)c3ccccc3n(Cc3cccnc3)c2=O)CC1` (configuration not stated), the inhibition was -13.5%.

On to `Cc1oc(-c2ccccc2Cl)[n+]([O-])c1C`, for which the inhibition is -3.53%.

With `COc1ccc(N2C(=O)CC(Sc3n[nH]c(-c4ccc(C)cc4)n3)C2=O)cc1` (configuration not stated), the inhibition was -16%.

For the compound `CC(C)(COC(=O)Nc1ccccc1)COC(=O)Nc1ccccc1`, the inhibition was 3.19%.

Take `Cc1ccc(S(=O)(=O)N2CCCCC2)cc1C(=O)N(C)CC(=O)Nc1cccc(F)c1`: the inhibition is 2.44%.

Regarding `COc1cccc(C2=CC(=O)C[C@H](c3ccc(OC)c(OC)c3)C2)c1`, the inhibition was -0.585%.

For `O=C1C=C(c2cccc(Cl)c2)C[C@@H](c2ccc(F)cc2)C1`, the inhibition was 37.3% (active).

On to `COc1ccccc1N1CCN(C(=O)CCS(=O)(=O)c2ccc3c(c2)NC(=O)C(C)S3)CC1` (configuration not stated), for which the inhibition was -17.3%.

As to `Cc1cc(C)cc(NC(=O)C(c2ccccc2)N2CCN(CC(=O)N3CCCC3)CC2)c1` (configuration not stated), the inhibition is -12.8%.

Values taken from PubChem BioAssay AID488965 (Broad Institute, 2010).
